Experimental data from ChEMBL document CHEMBL3988442, “University of Dundee, Small-Polar-MMV Screening Library” (2021).

biological target: T1, Tyrosyl-tRNA synthetase, putative (Trypanosoma cruzi (strain CL Brener)) (UniProt Q4DSP6); assay: Trypanosoma cruzi tyrosyl tRNA synthetase (TcYRS) SOP; assay type: functional; design: scale not given: direction of the effect not stated beside the values; conditions: 30 µM
T1 sequence (whole entry): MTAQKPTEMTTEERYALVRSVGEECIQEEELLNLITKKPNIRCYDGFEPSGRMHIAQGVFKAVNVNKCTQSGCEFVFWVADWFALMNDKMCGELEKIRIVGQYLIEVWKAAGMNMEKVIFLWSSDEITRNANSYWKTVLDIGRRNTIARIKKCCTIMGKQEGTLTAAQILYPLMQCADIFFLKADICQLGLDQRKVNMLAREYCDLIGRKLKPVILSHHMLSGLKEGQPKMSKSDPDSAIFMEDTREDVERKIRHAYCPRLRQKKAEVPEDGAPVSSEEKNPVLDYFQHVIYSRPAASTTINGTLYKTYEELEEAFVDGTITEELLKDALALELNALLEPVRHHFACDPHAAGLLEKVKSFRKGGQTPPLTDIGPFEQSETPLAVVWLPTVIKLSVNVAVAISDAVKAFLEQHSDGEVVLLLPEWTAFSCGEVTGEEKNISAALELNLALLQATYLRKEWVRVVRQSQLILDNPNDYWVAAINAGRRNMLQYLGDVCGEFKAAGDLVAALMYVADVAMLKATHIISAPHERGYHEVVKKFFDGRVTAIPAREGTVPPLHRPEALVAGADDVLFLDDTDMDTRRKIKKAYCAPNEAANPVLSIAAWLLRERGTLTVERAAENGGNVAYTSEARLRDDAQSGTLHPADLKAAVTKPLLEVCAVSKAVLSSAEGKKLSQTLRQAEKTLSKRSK

SMILES | Percent Effect
Cc1cccc(N2CC[C@@H]3CN(C(=O)c4ccco4)CCO[C@@H]3C2)n1 | 14.1%
CCC1=N[C@@]2(CC[C@@H]3CN(CC(=O)N(C)C)C[C@@H]32)C(=O)N1CC1CC1 | 10.3%
CCCC(NC(=O)c1ccc(OC)cc1F)c1nnn[nH]1 (stereo not given) | 8.64%
Cc1noc(C(C)N2CCN(CC(=O)N3CCOCC3)CC2)n1 (stereo not given) | 10.4%
c1ccc(CN2CCCC2Cn2cncn2)nc1 (stereo not given) | 3.8%
O=C(c1ccno1)N1CC[C@@H]2O[C@@H](COCCN3CCCC3)CC[C@@H]21 | 15.4%
CCOc1ccnc(N2CCN(C(=O)c3cccnc3O)CC2)n1 | 26.6%
CC(C)(C(=O)NCC(N)=O)c1ccccc1F | 0%
CCOc1ncccc1C(=O)N(C)Cc1ncc(C)c(OC)c1C | 18.8%
Cc1cccc(C(=O)N2C[C@@H]3CCN(c4cccnc4)C[C@@H]3C2)c1 | -3.85%
CC(OCC(F)(F)F)C(=O)Nc1ccc(-n2cncn2)nc1 (stereo not given) | 9.41%
Cc1noc(C)c1-c1cncc(C2CCCN2Cc2ccncc2)n1 (stereo not given) | 1.3%
C=C(C)CN(Cc1cccc(O)c1)C1CCC(O)CC1 (stereo not given) | 6.17%
COc1ccccc1CC(=O)N1CCC(NCc2c[nH]nc2C)CC1 | 23.2%
CC(C)Cc1noc(CN2CCN(CCO)CC2)n1 | 9.76%
COc1cccc(CN(C)C(=O)CN2CC(n3nc(C)cc3C)C2)c1 | 39%
CCc1noc(C)c1C(=O)N1CCCC1Cn1nc(C)cc1C (stereo not given) | 13.6%
COc1ccc(CN(C)C(=O)CCc2c(C)nc(C)[nH]c2=O)cc1OC | 12.8%
Cc1cc(N2CCCN(C(=O)Cc3ccc(O)c(Cl)c3)CC2)ccn1 | 18.5%
Cc1ccc2nc(C3CCN(CCO)CC3)nn2c1 | 10%

SMILES | Percent Effect
Cc1ccsc1C(=O)N1CC(C(=O)N2CCOCC2)C2(CCOCC2)C1 (stereo not given) | -8.97%
Cc1ccccc1C(=O)NCc1ccc(N2CCNC(=O)C2)cc1 | 17.1%
CC1CCN(S(=O)(=O)NCCCn2cncn2)CC1 | 12.7%
CCN(Cc1ccc2c(c1)OCO2)C(=O)NC(C)Cn1cccn1 (stereo not given) | 14.6%
CCN(CC)C(=O)CCc1c(C)nc2cc(O)nn2c1C | 7.79%
CC(C)NC(=O)[C@@H]1C[C@H](N)CN1C(=O)c1cc2ccccc2[nH]c1=O | 15.4%
CCc1ccc(NC(=O)N2C[C@H]3C[C@H](C(=O)NC)[C@@H](C2)O3)cc1 | 6.41%
CCN1CC2(CCNCC2)COc2ccccc2S1(=O)=O | 5.13%
CN1CCc2cc(C(CNS(=O)(=O)c3cccs3)N3CCCC3)ccc21 (stereo not given) | 8.97%
CC(NC(=O)N(C)Cc1ccc(Cl)s1)c1ccccn1 (stereo not given) | 12.7%
O=c1oc(-c2cccs2)nn1CC(O)c1ccccc1 (stereo not given) | 16.1%
Cc1cc(NC(=O)NCc2ccccc2OC(F)F)n(C)n1 | 2.53%
O=C(Cn1ccc2ccccc21)NCc1ccc(C(=O)O)cc1 | 10.4%
CCCNC(=O)Cn1nc(C(C)C)c2cnn(C(C)(C)C)c2c1=O | 15%
Cc1ccc(CNCc2nnc3n2CCCC3C(F)(F)F)s1 (stereo not given) | 21%
CCn1c(Cn2cncn2)nnc1C1CCN(Cc2ccncc2)CC1 | 21%
CC(=O)c1cc(CC(=O)NCc2ccc(CN(C)C)cc2)cs1 | 4.88%
CN(Cc1ccsc1)C(=O)CN1CCCC1Cn1cccn1 (stereo not given) | 7.06%
c1cnnc(N2CCCC2CNCc2nc3ccccc3o2)c1 (stereo not given) | 25.9%
CCN1C[C@@H]2[C@@H](OC)CCN(S(=O)(=O)c3ccccc3)[C@@H]2C1 | 6.41%

biological target: Chromo domain-containing protein 1 (Saccharomyces cerevisiae (strain ATCC 204508 / S288c) (Baker's yeast)) (UniProt P32657); assay: ScCHD-1 Enzyme Inhibition Assay; assay type: functional; design: scale not given: in the data most compounds retested in dose-response had high values; conditions: 30 µM
Sequence (P32657 whole entry, the tested form may be a part): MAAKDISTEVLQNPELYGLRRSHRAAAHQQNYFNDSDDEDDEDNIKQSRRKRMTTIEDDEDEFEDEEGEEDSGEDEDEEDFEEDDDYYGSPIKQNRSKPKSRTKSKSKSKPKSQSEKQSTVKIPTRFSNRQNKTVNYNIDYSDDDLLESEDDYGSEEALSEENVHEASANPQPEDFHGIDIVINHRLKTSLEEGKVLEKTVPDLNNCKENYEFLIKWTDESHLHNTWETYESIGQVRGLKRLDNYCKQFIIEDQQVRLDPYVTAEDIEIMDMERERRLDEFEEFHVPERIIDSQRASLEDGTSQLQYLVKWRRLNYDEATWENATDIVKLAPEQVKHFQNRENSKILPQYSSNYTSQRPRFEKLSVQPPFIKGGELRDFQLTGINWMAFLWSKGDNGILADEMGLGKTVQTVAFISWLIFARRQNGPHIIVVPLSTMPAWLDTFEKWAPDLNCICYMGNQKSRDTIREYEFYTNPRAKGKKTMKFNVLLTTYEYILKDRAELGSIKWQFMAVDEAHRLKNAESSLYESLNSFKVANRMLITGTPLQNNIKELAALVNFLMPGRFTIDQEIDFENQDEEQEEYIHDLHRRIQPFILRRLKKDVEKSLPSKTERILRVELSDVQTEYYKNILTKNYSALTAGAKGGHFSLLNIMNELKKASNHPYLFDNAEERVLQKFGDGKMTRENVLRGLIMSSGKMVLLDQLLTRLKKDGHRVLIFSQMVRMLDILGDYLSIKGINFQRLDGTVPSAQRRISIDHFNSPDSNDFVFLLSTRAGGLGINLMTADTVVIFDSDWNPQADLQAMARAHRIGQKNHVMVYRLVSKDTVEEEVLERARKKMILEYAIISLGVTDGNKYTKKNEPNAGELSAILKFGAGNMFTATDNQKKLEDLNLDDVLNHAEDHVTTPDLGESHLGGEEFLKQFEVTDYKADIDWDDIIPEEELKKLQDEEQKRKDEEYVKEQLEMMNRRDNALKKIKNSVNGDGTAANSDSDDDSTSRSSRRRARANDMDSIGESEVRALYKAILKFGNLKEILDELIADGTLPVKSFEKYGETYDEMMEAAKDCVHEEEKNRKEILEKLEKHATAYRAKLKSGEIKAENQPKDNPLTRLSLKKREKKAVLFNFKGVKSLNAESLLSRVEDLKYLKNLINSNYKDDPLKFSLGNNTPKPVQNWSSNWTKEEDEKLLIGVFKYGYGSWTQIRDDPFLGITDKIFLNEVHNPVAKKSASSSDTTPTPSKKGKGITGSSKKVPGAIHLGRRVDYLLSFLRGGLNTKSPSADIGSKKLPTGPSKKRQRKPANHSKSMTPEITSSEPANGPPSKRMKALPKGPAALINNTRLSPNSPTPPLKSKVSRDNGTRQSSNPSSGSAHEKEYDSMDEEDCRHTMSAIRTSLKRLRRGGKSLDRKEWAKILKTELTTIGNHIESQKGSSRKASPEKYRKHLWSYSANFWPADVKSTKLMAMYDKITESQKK

SMILES | Percent Effect
Cc1cccc(N2CC[C@@H]3CN(C(=O)c4ccco4)CCO[C@@H]3C2)n1 | -6.54%
CCC1=N[C@@]2(CC[C@@H]3CN(CC(=O)N(C)C)C[C@@H]32)C(=O)N1CC1CC1 | -7.25%
CCCC(NC(=O)c1ccc(OC)cc1F)c1nnn[nH]1 (stereo not given) | -4.91%
Cc1noc(C(C)N2CCN(CC(=O)N3CCOCC3)CC2)n1 (stereo not given) | -15.2%
c1ccc(CN2CCCC2Cn2cncn2)nc1 (stereo not given) | -4.39%
O=C(c1ccno1)N1CC[C@@H]2O[C@@H](COCCN3CCCC3)CC[C@@H]21 | -2.39%
CCOc1ccnc(N2CCN(C(=O)c3cccnc3O)CC2)n1 | -4.5%
CC(C)(C(=O)NCC(N)=O)c1ccccc1F | -1.29%
CCOc1ncccc1C(=O)N(C)Cc1ncc(C)c(OC)c1C | -14.4%
Cc1cccc(C(=O)N2C[C@@H]3CCN(c4cccnc4)C[C@@H]3C2)c1 | -3.21%
CC(OCC(F)(F)F)C(=O)Nc1ccc(-n2cncn2)nc1 (stereo not given) | -17.1%
Cc1noc(C)c1-c1cncc(C2CCCN2Cc2ccncc2)n1 (stereo not given) | -9.13%
C=C(C)CN(Cc1cccc(O)c1)C1CCC(O)CC1 (stereo not given) | -4.17%
COc1ccccc1CC(=O)N1CCC(NCc2c[nH]nc2C)CC1 | -6.91%
CC(C)Cc1noc(CN2CCN(CCO)CC2)n1 | -8.48%
COc1cccc(CN(C)C(=O)CN2CC(n3nc(C)cc3C)C2)c1 | -4.54%
CCc1noc(C)c1C(=O)N1CCCC1Cn1nc(C)cc1C (stereo not given) | -6.42%
COc1ccc(CN(C)C(=O)CCc2c(C)nc(C)[nH]c2=O)cc1OC | -3.31%
Cc1cc(N2CCCN(C(=O)Cc3ccc(O)c(Cl)c3)CC2)ccn1 | -1.79%
Cc1ccc2nc(C3CCN(CCO)CC3)nn2c1 | -0.68%

SMILES | Percent Effect
Cc1ccsc1C(=O)N1CC(C(=O)N2CCOCC2)C2(CCOCC2)C1 (stereo not given) | -5.38%
Cc1ccccc1C(=O)NCc1ccc(N2CCNC(=O)C2)cc1 | -3.63%
CC1CCN(S(=O)(=O)NCCCn2cncn2)CC1 | -7.93%
CCN(Cc1ccc2c(c1)OCO2)C(=O)NC(C)Cn1cccn1 (stereo not given) | -8.47%
CCN(CC)C(=O)CCc1c(C)nc2cc(O)nn2c1C | -6.56%
CC(C)NC(=O)[C@@H]1C[C@H](N)CN1C(=O)c1cc2ccccc2[nH]c1=O | -6.54%
CCc1ccc(NC(=O)N2C[C@H]3C[C@H](C(=O)NC)[C@@H](C2)O3)cc1 | 93.4%
CCN1CC2(CCNCC2)COc2ccccc2S1(=O)=O | -8.01%
CN1CCc2cc(C(CNS(=O)(=O)c3cccs3)N3CCCC3)ccc21 (stereo not given) | -8.44%
CC(NC(=O)N(C)Cc1ccc(Cl)s1)c1ccccn1 (stereo not given) | -14.9%
O=c1oc(-c2cccs2)nn1CC(O)c1ccccc1 (stereo not given) | -4.32%
Cc1cc(NC(=O)NCc2ccccc2OC(F)F)n(C)n1 | -5.23%
O=C(Cn1ccc2ccccc21)NCc1ccc(C(=O)O)cc1 | -0.974%
CCCNC(=O)Cn1nc(C(C)C)c2cnn(C(C)(C)C)c2c1=O | -5.95%
Cc1ccc(CNCc2nnc3n2CCCC3C(F)(F)F)s1 (stereo not given) | -5.37%
CCn1c(Cn2cncn2)nnc1C1CCN(Cc2ccncc2)CC1 | -2.94%
CC(=O)c1cc(CC(=O)NCc2ccc(CN(C)C)cc2)cs1 | -2.09%
CN(Cc1ccsc1)C(=O)CN1CCCC1Cn1cccn1 (stereo not given) | 4.97%
c1cnnc(N2CCCC2CNCc2nc3ccccc3o2)c1 (stereo not given) | -2.93%
CCN1C[C@@H]2[C@@H](OC)CCN(S(=O)(=O)c3ccccc3)[C@@H]2C1 | -5.54%
